Each structure is given as a SMILES string. Activity calls are given as the source filed them.

This note sets out measurements from PubChem BioAssay.

Experiment [1] deals with Albumin (Bos taurus) (UniProt P02769). Nature of the experiment: compounds binding labelled BSA control protein – biochemical, small-molecule microarray, Alexa647 label, 635/667 nm fluorescence, artefact control for SMM control protein annotation, profiling panel (AID 1118).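 Further: score merges 667 nm emission intensity and signal-to-noise per printed compound spot.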 The conditions noted are these: BSA-A647 binding, fluorescence 635 nm, higher = more signal.
Albumin (Bos taurus), sequence (P02769 whole entry, looked up): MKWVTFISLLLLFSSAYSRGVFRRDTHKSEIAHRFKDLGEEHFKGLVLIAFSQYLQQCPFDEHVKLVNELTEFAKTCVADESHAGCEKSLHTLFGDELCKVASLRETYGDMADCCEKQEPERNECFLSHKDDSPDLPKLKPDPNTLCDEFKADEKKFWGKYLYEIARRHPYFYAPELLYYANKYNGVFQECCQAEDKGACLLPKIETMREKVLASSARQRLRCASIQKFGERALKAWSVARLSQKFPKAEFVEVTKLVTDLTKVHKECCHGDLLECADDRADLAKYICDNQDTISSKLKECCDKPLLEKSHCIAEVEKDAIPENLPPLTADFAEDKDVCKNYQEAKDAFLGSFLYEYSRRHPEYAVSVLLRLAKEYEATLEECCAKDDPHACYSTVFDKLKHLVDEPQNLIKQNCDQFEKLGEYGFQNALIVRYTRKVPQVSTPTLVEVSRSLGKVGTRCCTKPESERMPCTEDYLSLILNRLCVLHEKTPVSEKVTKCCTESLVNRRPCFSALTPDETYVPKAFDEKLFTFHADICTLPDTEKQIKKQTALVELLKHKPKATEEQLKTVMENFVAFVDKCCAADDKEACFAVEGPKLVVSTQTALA
A short description of experiment [2]: probe aXIP binding to arrayed compounds – biochemical, NeuroSMM set, 635/667 nm fluorescence, primary screen (AID 1119).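 Further: probe is the protein aXip251-270 applied at 1 µg/mL to compound-printed slides; binding of probe to printed compounds measured as 667 nm fluorescence plus signal to noise.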 Conditions: small-molecule microarray, higher = more signal, called active from +8 up or from −8 down.
Experiment [3] can be described thus: probe aNOTCH3 binding on compound microarray – biochemical, small-molecule microarray, 635/667 nm fluorescence, primary screen (AID 1120).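 Further: probe is a biotin-tagged antibody raised against NOTCH3 rather than NOTCH3 protein; score merges spot fluorescence near 667 nm with spot signal to noise.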 Conditions: higher = more signal.
A short description of experiment [4]: probe aNOTCH2 binding on compound microarray – biochemical, small-molecule microarray, 635/667 nm fluorescence, primary screen (AID 1121).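 Further: score merges feature fluorescence read at 667 nm with its signal to noise.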 The conditions noted are these: higher = more signal.
Experiment [5] addresses Carbonic anhydrase 2 (Homo sapiens) (UniProt P00918). Nature of the experiment: compounds binding carbonic anhydrase 2 – biochemical, small-molecule microarray, Alexa647-labelled CAII, profiling panel (AID 1122). Conditions: CAII-A647 binding fluorescence, higher = more signal.
Experiment [6] in a line: COS7 lysate on small-molecule microarray, probe aHis, 635 nm (AID 1123).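 Further: z-score combines 667nm fluorescence intensity with signal-to-noise per printed compound spot.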 The conditions noted are these: COS7 cell lysate, fluorescence, higher = more signal.
Experiment [7] is described as follows: probe aLAP1 signal on lysate-treated microarray – cell lysate, small-molecule microarray, COS7 lysate, primary screen (AID 1124).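 Further: lysate comes from COS7 cells expressing LAP1 and is applied at 0.3 µg/mL; score merges spot fluorescence near 667 nm with signal-to-noise over triplicate slides.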 The conditions noted are these: probe aLAP1, fluorescence, higher = more signal.
Experiment [8] relates to Sam68 (KHDRBS1). Nature of the experiment: compounds binding KHDRBS1 protein – biochemical, small-molecule microarray, 635 nm fluorescence, primary screen (AID 1125).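 Further: score merges 667 nm channel intensity with signal to noise over triplicate slides.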 The conditions noted are these: higher = more signal.
The test system of experiment [9] is Chordin-like protein 2 (CHRDL2). Briefly: compounds binding chordin-like 2 – biochemical, small-molecule microarray, 635 nm fluorescence, primary screen (AID 1126).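 Further: printed compound slides probed with Chrdl2 protein at 4 µg/mL for 1 h at 4 C; score merges 667 nm emission intensity with signal to noise over three replicate slides.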 Conditions: fluorescence 635 nm, higher = more signal.
Experiment [10] concerns the target Concanavalin-A (Canavalia ensiformis) (UniProt P02866). Briefly: compounds binding concanavalin A lectin – biochemical, small-molecule microarray, Alexa647 label, 635 nm, artefact control for SMM control protein annotation, primary screen (AID 1127).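 Further: z combines 667 nm emission intensity with signal-to-noise across three replicate slides.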 The conditions noted are these: ConA-A647 binding fluorescence, higher = more signal.
Experiment [11] is described as follows: compounds binding Alexa647 anti-His antibody – biochemical, small-molecule microarray, 635 nm fluorescence, artefact control for SMM control protein annotation, primary screen (AID 1128).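 Further: score merges feature fluorescence with signal-to-noise for each printed compound spot.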 Conditions: higher = more signal.
For experiment [12], the system named is Human papillomavirus type 1a E7 protein (residues 1-88). Nature of the experiment: HPV1a E7 small-molecule binders, primary screen, biochemical, small-molecule microarray, residues 1-88, 635 nm (AID 1129). The conditions noted are these: small-molecule microarray binding, fluorescence 635 nm; higher = more signal.
Experiment [13] deals with Focal adhesion kinase 1 (Homo sapiens) (UniProt Q05397). Briefly: PTK2 protein binding on printed compound slides – biochemical, small-molecule microarray, 635/667 nm fluorescence, BSA, DTT, primary screen (AID 1130).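 Further: composite of spot emission at 667 nm and signal to noise over triplicate slides.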 Conditions: 635 nm fluorescence, higher = more signal.
Focal adhesion kinase 1 (Homo sapiens), sequence (Q05397 whole entry, looked up): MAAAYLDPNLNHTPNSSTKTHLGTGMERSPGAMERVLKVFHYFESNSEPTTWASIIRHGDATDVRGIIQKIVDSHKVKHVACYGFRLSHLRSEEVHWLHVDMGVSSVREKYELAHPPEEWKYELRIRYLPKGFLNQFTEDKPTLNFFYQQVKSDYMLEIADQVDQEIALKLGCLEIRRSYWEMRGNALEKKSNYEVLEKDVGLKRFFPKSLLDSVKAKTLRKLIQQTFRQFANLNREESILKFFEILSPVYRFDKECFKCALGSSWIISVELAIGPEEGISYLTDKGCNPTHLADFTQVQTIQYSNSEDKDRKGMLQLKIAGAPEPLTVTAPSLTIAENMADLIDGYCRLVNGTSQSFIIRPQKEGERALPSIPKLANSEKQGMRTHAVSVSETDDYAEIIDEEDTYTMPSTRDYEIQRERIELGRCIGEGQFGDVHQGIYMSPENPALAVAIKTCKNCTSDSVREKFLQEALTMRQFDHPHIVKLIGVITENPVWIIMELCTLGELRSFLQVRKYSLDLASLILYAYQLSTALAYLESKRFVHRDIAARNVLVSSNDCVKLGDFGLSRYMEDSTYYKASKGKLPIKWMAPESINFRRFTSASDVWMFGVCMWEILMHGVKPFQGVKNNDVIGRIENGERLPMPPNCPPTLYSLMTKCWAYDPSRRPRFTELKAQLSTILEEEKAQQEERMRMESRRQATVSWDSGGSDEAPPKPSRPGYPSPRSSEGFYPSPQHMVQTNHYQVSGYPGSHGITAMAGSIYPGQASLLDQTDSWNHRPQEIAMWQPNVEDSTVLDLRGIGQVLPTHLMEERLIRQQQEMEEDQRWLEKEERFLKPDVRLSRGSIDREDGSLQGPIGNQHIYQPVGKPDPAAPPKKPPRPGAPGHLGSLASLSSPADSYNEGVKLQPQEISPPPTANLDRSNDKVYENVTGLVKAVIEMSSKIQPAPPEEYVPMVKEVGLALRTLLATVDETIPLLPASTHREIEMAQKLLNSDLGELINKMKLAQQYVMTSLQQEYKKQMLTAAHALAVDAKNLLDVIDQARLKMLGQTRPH
Experiment [14] relates to Fibrinogen (Alexa647-labelled). Nature of the experiment: Alexa647-fibrinogen binding to printed small molecules – biochemical, small-molecule microarray, 635/667 nm fluorescence, artefact control for SMM control-protein annotation, profiling panel (AID 1131).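 Further: z-score merges 667 nm fluorescence with per-spot signal-to-noise over triplicate slides.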 Conditions: fibrinogen-A647 binding fluorescence, higher = more signal.
In experiment [15] the target is Follistatin (Homo sapiens) (UniProt P19883). Briefly: FST protein binding to printed compounds – biochemical, small-molecule microarray, 635/667 nm fluorescence, primary screen (AID 1132). The conditions noted are these: 635 nm fluorescence, higher = more signal.
Follistatin (Homo sapiens), sequence (P19883 whole entry, looked up): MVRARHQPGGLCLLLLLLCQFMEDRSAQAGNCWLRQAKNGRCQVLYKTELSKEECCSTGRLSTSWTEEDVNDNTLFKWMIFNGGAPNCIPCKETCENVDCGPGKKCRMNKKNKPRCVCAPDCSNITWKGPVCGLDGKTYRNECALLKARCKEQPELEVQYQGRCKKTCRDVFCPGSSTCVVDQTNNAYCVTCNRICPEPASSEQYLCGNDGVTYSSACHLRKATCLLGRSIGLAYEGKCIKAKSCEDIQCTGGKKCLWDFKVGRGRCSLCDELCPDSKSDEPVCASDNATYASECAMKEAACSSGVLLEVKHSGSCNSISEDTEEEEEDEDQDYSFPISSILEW
Experiment [16] concerns the target Fibroblast growth factor 2 (Homo sapiens) (UniProt P09038). Briefly: basic fibroblast growth factor binding to printed compounds – biochemical, small-molecule microarray, 635/667 nm fluorescence, primary screen (AID 1133). Conditions: FGF2, fluorescence 635/667, higher = more signal.
Experiment [17] can be described thus: JC-1 mitochondrial potential readout, lung cancer cells – cell-based, A549, JC-1 fluorescence, basal, 24 h, 100 nL, profiling panel (AID 1138).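 Further: A549 lung adenocarcinoma cells under basal conditions with no added stimulus; test concentration not given here.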 The conditions noted are these: higher = more signal.
Experiment [18] concerns Lefty1. Briefly: Lefty1 protein binding to printed compounds – biochemical, small-molecule microarray, 635/667 nm fluorescence, primary screen (AID 1139). Conditions: fluorescence 635/667, higher = more signal.
The subject of experiment [19] is wheat germ agglutinin (Triticum aestivum), Alexa647-labelled. Nature of the experiment: Alexa647-WGA lectin binding to printed small molecules – biochemical, small-molecule microarray, 635/667 nm fluorescence, artefact control for SMM control-protein annotation, profiling panel (AID 1140).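 Further: score merges 667 nm feature emission with signal to noise over triplicate slides.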 Conditions: WGA-A647 binding, 635 nm fluorescence, higher = more signal.
Experiment [20] addresses Luciferin 4-monooxygenase (Photinus pyralis) (UniProt P08659). Briefly: inhibition of purified Photinus pyralis luciferase – biochemical, luminescence, purified enzyme, 2006 set, primary screen (AID 1141).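 Further: cell-free assay with purified firefly luciferase at 100 ng per well in PBS; test concentration not given here.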 Conditions: purified firefly luciferase, SteadyGlo luminescence, 30 min; higher = more signal, called active from +8 up or from −8 down.

Fibroblast growth factor 2 (Homo sapiens), sequence (P09038 whole entry, looked up): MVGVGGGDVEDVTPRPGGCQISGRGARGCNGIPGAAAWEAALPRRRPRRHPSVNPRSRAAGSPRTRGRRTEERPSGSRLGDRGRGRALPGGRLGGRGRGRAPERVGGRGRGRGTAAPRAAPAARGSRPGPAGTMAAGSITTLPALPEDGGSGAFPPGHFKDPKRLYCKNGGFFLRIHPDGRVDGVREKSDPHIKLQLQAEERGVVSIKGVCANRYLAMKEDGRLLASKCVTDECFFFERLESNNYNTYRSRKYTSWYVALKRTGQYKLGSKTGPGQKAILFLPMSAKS
Concanavalin-A (Canavalia ensiformis), sequence (P02866 whole entry, looked up): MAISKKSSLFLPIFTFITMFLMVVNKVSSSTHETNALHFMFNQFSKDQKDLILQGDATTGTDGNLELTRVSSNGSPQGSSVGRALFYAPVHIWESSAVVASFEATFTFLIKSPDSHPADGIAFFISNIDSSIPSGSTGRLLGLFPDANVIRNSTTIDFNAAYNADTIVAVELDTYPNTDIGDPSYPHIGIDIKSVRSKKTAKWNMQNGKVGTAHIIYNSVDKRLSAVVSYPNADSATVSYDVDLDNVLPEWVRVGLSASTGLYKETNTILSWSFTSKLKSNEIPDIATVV
Luciferin 4-monooxygenase (Photinus pyralis), sequence (P08659 whole entry, looked up): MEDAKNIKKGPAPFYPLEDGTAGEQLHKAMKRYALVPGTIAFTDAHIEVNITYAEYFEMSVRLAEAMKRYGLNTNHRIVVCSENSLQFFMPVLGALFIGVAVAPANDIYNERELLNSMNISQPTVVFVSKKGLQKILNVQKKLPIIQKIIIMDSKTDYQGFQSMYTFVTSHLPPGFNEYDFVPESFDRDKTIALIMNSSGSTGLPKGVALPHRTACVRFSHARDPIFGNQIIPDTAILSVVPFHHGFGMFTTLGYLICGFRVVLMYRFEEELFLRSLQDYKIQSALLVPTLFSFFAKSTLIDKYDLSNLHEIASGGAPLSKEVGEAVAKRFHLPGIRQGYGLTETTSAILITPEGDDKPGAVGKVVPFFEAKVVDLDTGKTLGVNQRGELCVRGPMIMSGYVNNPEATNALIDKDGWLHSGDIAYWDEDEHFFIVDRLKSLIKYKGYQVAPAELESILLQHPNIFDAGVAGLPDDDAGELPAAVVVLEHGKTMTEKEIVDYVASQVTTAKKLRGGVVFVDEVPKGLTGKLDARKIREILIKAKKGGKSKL

As for `O=C1NC(=O)C2C1C=CC(C(O)CCc1ccccc1)N2Nc1ccc(Cl)cc1Cl` (stereo not given), the composite z-score was 0.709 in [1]; -0.142 in [3]; 0.345 in experiment [4]; 0.79 in experiment [5]; 2.25 in experiment [6]; 0.925 in [7]. The composite z-score is 0.969 in [8]; -1.3 in experiment [9]; -0.0165 in experiment [10]; 0.371 in experiment [11]; 1.18 in [12]; 1.11 in [13]. For the same compound, the composite z-score was 0.363 in experiment [14]; 0.0611 in experiment [15]; -0.83 in experiment [16]; -0.556 in experiment [18]; 1.07 in [19]. Also, the composite Z-score in [2] was 0.118 (inactive). For the same compound, the z-score in [17] is -0.267; in experiment [20], 0.369 (inactive).
Turning to `COCCCNC(=O)[C@]1(CCS(=O)(=O)c2ccccc2)N=C(c2ccc(OCCCO)cc2)O[C@@H]1c1ccccc1CN=[N+]=[N-]`, the composite z-score in experiment [1] stood at 1.05; in experiment [3], 0.271; in experiment [4] it was 0.228; in [5] it was 0.735; in experiment [6] it was 2.79; in [7] it was 0.295. Moreover, the composite z-score was 1.3 in [8]; -0.79 in experiment [9]; 1.24 in experiment [10]; 3.31 in experiment [11]; 1.25 in experiment [12]; 1.44 in experiment [13]. Further, the composite z-score turned out to be 0.986 in [14]; 1.32 in [15]; 0.803 in experiment [16]; 0.144 in experiment [18]; 1.45 in experiment [19]. In addition, the composite Z-score in experiment [2] is 0.0933 (inactive). For the same compound, the z-score in experiment [17] was 0.705; in experiment [20], -0.842 (inactive).
On to `CCOC(=O)C[C@H]1[C@H](OC(=O)c2cc3ccccc3oc2=O)[C@@H](NC(=O)c2ccc(-c3ccccc3)cc2)c2cc(OCCCO)ccc2N1C(=O)c1ccc2ccccc2n1`, for which the composite z-score in experiment [1] is 0.111; in experiment [3], 0.0864; in experiment [4], -0.147; in experiment [5] it was 0.4; in experiment [6], 0.837; in [7] it was 0.205. Further, the composite z-score in experiment [8] worked out at 1.32; in [9], 0.492; in experiment [10] it was 0.708; in experiment [11], 1.04; in [12] it was 1.15; in experiment [13], 0.553. For the same compound, the composite z-score in experiment [14] was determined as 0.458; in experiment [15] it was 1.11; in [16], 0.485; in experiment [18] it was 0.964; in experiment [19] it was 0.543. In addition, the composite Z-score in experiment [2] was 0.6 (inactive). For the same compound, the values for the z-score in experiment [17] and in experiment [20] were -0.408 and 0.778 (inactive), respectively.
For the compound `NCCCCCNC(=O)[C@@H]1C[C@@H]2C(=O)NCC(=O)N2[C@@H]1c1cccc(OCCO)c1`, the composite z-score is 0.411 in experiment [1]; 0.154 in experiment [3]; -0.0366 in [4]; 0.443 in experiment [5]; 0.506 in experiment [6]; 0.954 in experiment [7]. Besides, the composite z-score came out at 1.32 in experiment [8]; 0.788 in experiment [9]; 1.17 in experiment [10]; 2.23 in [11]; 1.16 in [12]; 0.551 in [13]. Further, the composite z-score was 0.47 in [14]; 1.45 in experiment [15]; 1.17 in [16]; 1.55 in experiment [18]; 0.951 in experiment [19]. Further, in experiment [2], the composite Z-score is 0.401 (inactive). The z-score in [17] is -0.552; in experiment [20], -0.637 (inactive).
As to `O=C1N(Cc2ccccc2)c2ccccc2[C@@H]2OC(c3ccc(OCCCO)cc3)=N[C@]12Cc1ccccc1`, the composite z-score in experiment [1] is -0.34; in experiment [3], -0.0362; in [4], -0.0146; in experiment [5] it was 0.607; in experiment [6], 2.23; in experiment [7], -0.327. Further, the composite z-score came to 1.3 in experiment [8]; 0.29 in experiment [9]; 1.11 in [10]; 0.205 in experiment [11]; 1.24 in [12]; 0.623 in experiment [13]. Further, the composite z-score in experiment [14] came to 0.787; in experiment [15] it was 1.12; in [16], 1.12; in experiment [18], 0.183; in [19], 0.849. In addition, the composite Z-score in [2] was -0.296 (inactive). Further, the z-score in experiment [17] was -1.31; in [20], -3.86 (inactive).
On to `CC(C)C[C@@H]1NC(=O)[C@@H]2C[C@H](C(=O)NCCCCN(C)C)[C@H](c3cccc(OCCO)c3)N2C1=O`, for which the composite z-score in experiment [1] is 0.434; in experiment [3], -0.245; in experiment [4], -0.132; in experiment [5], 0.466; in experiment [6] it was 1.63; in experiment [7], 0.613. For the same compound, the composite z-score in experiment [8] is 0.505; in experiment [9], 0.175; in experiment [10] it was 0.129; in experiment [11], -0.421; in experiment [12], -0.46; in experiment [13] it was 0.392. Further, the composite z-score was -1.81 in experiment [14]; 0.787 in experiment [15]; 0.549 in experiment [16]; 0.24 in [18]; 0.779 in experiment [19]. Moreover, the composite Z-score in [2] is 0.157 (inactive). Further, the z-score in experiment [17] is -0.57; in experiment [20], 0.857 (inactive).
